# Laboratory results published in the supplement of paper PMC10849652.
# Of roughly 7,900 targets only a part is listed; those with a hit were picked by preference. About 0.6% of all pairs of compound and target were hits. Values without a mark were called inactive.
# Experiments:
# Test in all cases: log2 fold change, soluble protein after heating vs DMSO (PISA); higher = thermal stabilisation; K562 cells, 10 uM, 30 min; active = over 0.2 and 3.5 SD of the protein, either way, in both replicates (recomputed)
# [1] = compound: CS(=O)(=O)c1ccc(-c2cnc(N)c(C(=O)Nc3ccccc3)n2)cc1
# Summary of the method: (§1)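 K562 cells at 2×10^6 cells/mL were exposed to 10 μM compound for 30 min, then aliquots were heated for 3 min across 48°C-58°C, pooled, and extracted in PBS containing 0.5% NP-40 at 4°C. The supernatant after 21,000xg for 90 min was taken as soluble protein and measured by TMTpro 16plex LC-MS/MS with channel sums equalised. Thermal stability is reported relative to control samples, with values from duplicates. Fold changes are given on a log2 scale.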
# crizotinib = compound: C[C@@H](Oc1cc(-c2cnn(C3CCNCC3)c2)cnc1N)c1c(Cl)ccc(F)c1Cl [crizotinib]
# Summary of the method: as §1
# [2] = compound: C[C@@H]1COCCN1C2=NC(=NC(=C2)C3(CC3)S(=O)(=O)C)C4=C5C=CNC5=CC=C4
# Summary of the method: as §1
# [3] = compound: C[C@H](C1=CC=C(C=C1)C(=O)NC2=C3C=CNC3=NC=C2)N
# Summary of the method: as §1
# duvelisib = compound: C[C@H](Nc1ncnc2nc[nH]c12)c1cc2cccc(Cl)c2c(=O)n1-c1ccccc1 [duvelisib]
# Summary of the method: as §1
# gandotinib = compound: Cc1cc(Nc2cc(CN3CCOCC3)c3nc(C)c(Cc4ccc(Cl)cc4F)n3n2)n[nH]1 [gandotinib]
# Summary of the method: as §1
# [4] = compound: Cc1cc(SCc2sc(-c3ccc(C(F)(F)F)cc3)nc2C)ccc1OCC(=O)O
# Summary of the method: as §1
# doramapimod = compound: Cc1ccc(-n2nc(C(C)(C)C)cc2NC(=O)Nc2ccc(OCCN3CCOCC3)c3ccccc23)cc1 [doramapimod]
# Summary of the method: as §1
# ispinesib = compound: Cc1ccc(C(=O)N(CCCN)[C@@H](c2nc3cc(Cl)ccc3c(=O)n2Cc2ccccc2)C(C)C)cc1 [ispinesib]
# Summary of the method: as §1
# bafetinib = compound: Cc1ccc(NC(=O)c2ccc(CN3CC[C@H](N(C)C)C3)c(C(F)(F)F)c2)cc1Nc1nccc(-c2cncnc2)n1 [bafetinib]
# Summary of the method: as §1
# [5] = compound: Cc1cccc(CC(=O)N2CCc3c2ccc(-c2cn(C)c4ncnc(N)c24)c3F)n1
# Summary of the method: as §1
# nilotinib = compound: Cc1cn(-c2cc(NC(=O)c3ccc(C)c(Nc4nccc(-c5cccnc5)n4)c3)cc(C(F)(F)F)c2)cn1 [nilotinib]
# Summary of the method: as §1
# [6] = compound: Cc1nc(Nc2n[nH]c3c2CN(C(=O)N[C@H](CN(C)C)c2ccccc2)C3(C)C)c2sccc2n1
# Summary of the method: as §1
# dasatinib = compound: Cc1nc(Nc2ncc(C(=O)Nc3c(C)cccc3Cl)s2)cc(N2CCN(CCO)CC2)n1 [dasatinib]
# Summary of the method: as §1
# [7] = compound: Cc1ncc(-c2ccnc(Nc3ccc(S(C)(=O)=O)cc3)n2)n1C(C)C
# Summary of the method: as §1
# [8] = compound: Cn1cc(-c2ccc3c(c2)CCN3C(=O)Cc2cccc(C(F)(F)F)c2)c2c(N)ncnc21
# Summary of the method: as §1
# [9] = compound: Cn1cc(-c2ccc3nnc(C(F)(F)c4ccc5ncccc5c4)n3n2)cn1
# Summary of the method: as §1
# tipifarnib = compound: Cn1cncc1[C@@](N)(c1ccc(Cl)cc1)c1ccc2c(c1)c(-c1cccc(Cl)c1)cc(=O)n2C [tipifarnib]
# Summary of the method: as §1
# mubritinib = compound: FC(F)(F)c1ccc(/C=C/c2nc(COc3ccc(CCCCn4ccnn4)cc3)co2)cc1 [mubritinib]
# Summary of the method: as §1
# tozasertib = compound: Cc1cc(Nc2cc(N3CCN(C)CC3)nc(Sc3ccc(NC(=O)C4CC4)cc3)n2)n[nH]1 [tozasertib]
# Summary of the method: as §1
# Chain of UniProt P48729 (P48729 whole entry, looked up): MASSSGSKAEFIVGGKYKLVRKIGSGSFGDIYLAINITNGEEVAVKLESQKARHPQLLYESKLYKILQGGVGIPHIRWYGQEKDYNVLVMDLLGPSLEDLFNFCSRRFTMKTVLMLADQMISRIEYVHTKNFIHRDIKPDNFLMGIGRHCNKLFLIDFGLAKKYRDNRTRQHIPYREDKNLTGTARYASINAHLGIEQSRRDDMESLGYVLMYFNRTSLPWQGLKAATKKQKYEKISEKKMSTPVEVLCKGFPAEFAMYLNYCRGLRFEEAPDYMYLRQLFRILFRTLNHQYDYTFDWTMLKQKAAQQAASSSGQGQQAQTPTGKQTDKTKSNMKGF
# Chain of UniProt Q96GV9 (Q96GV9 whole entry, looked up): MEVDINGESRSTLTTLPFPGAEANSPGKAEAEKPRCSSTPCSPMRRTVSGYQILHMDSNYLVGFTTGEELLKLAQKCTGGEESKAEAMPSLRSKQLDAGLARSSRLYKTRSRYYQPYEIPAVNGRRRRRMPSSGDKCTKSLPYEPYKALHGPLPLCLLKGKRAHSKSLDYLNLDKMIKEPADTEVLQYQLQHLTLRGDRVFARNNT
# Chain of UniProt O43529 (O43529 whole entry, looked up): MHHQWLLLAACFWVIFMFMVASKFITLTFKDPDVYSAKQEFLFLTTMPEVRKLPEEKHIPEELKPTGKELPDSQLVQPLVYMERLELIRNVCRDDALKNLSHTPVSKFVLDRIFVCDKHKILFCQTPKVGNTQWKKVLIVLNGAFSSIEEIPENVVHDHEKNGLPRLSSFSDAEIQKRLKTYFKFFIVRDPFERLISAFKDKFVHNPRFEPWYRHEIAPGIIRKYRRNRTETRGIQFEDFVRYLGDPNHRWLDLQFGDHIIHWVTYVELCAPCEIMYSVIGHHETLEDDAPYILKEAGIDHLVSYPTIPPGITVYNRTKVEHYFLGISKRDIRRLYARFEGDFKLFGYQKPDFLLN
# Chain of UniProt P30281 (P30281 whole entry, looked up): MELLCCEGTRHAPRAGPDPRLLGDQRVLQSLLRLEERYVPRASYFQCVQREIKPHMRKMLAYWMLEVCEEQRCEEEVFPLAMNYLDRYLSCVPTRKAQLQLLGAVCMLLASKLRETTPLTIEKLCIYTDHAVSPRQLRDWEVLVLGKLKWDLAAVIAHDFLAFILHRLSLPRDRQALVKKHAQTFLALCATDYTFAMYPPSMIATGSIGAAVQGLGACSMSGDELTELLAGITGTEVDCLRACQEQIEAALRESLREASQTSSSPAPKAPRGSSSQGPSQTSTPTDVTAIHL
# Chain of UniProt Q9UBY8 (Q9UBY8 whole entry, looked up): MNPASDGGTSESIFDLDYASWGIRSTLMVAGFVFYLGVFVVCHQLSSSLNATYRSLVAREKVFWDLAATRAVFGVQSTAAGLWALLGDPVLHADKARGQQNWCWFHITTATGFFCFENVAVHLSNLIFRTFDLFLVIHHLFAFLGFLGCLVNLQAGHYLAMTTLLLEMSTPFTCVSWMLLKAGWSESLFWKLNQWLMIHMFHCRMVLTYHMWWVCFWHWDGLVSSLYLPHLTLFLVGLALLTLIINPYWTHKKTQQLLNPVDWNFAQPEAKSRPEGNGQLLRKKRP
# Chain of UniProt O75956 (O75956 whole entry, looked up): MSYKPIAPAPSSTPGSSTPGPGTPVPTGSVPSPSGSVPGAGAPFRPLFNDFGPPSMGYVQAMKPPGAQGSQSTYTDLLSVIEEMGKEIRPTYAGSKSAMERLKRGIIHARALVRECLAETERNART
# Chain of UniProt Q96F85 (Q96F85 whole entry, looked up): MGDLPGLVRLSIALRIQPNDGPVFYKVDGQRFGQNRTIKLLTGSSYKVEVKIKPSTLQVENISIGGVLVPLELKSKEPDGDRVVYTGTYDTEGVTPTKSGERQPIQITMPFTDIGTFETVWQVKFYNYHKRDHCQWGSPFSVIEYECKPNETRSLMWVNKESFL
# Chain of UniProt Q9Y2V0 (Q9Y2V0 whole entry, looked up): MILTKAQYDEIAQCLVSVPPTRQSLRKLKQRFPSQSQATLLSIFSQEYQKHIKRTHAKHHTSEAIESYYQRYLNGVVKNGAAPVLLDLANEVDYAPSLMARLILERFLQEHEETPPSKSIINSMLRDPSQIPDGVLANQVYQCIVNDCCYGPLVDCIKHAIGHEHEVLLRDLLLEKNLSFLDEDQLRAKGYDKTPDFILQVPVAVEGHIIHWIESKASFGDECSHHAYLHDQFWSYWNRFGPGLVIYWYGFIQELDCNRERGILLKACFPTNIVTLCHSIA
# Chain of UniProt Q8N4S0 (Q8N4S0 whole entry, looked up): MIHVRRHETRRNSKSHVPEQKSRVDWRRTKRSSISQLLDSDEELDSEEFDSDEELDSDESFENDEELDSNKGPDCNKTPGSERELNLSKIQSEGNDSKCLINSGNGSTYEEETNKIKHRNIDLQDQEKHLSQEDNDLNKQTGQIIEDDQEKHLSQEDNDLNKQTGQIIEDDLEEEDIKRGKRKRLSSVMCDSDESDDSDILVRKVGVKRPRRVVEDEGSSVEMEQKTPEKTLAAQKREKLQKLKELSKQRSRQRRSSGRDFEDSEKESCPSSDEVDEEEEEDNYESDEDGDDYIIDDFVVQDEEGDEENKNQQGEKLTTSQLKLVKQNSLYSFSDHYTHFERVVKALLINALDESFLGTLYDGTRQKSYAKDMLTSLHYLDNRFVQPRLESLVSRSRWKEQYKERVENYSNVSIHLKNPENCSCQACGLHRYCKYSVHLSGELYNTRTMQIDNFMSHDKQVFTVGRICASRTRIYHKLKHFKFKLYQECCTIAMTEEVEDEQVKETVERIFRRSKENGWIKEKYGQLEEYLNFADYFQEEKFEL
# Chain of UniProt Q14194 (Q14194 whole entry, looked up): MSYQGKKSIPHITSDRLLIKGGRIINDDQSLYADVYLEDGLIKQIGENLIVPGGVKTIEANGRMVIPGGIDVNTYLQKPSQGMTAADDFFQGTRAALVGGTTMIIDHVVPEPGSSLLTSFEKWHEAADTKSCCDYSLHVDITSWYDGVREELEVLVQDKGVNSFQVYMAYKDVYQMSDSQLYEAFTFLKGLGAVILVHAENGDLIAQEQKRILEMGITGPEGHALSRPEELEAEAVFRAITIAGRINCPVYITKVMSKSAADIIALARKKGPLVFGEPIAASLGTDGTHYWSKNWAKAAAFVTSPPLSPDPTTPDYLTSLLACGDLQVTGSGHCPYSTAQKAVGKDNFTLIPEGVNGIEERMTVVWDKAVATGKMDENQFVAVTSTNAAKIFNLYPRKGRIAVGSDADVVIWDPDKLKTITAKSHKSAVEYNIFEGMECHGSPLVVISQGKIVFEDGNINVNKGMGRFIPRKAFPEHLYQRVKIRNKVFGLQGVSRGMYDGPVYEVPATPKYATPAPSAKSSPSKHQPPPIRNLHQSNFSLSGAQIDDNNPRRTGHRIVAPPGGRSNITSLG
# Chain of UniProt P30305 (P30305 whole entry, looked up): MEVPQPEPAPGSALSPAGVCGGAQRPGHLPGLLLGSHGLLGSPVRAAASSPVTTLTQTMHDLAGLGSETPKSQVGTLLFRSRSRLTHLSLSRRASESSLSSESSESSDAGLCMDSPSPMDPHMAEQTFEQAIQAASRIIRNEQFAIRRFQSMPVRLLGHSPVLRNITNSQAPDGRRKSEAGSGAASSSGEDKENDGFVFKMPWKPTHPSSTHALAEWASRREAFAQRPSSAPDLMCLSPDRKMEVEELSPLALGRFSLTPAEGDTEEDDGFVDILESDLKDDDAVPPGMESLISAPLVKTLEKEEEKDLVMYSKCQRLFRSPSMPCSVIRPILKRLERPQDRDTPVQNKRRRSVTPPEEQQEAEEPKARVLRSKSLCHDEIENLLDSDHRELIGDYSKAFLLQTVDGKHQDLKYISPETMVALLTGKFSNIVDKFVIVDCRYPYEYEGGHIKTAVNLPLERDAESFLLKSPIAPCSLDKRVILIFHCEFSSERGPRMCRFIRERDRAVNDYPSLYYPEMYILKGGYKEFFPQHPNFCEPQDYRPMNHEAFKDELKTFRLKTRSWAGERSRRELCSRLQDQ
# Chain of UniProt Q8N668 (Q8N668 whole entry, looked up): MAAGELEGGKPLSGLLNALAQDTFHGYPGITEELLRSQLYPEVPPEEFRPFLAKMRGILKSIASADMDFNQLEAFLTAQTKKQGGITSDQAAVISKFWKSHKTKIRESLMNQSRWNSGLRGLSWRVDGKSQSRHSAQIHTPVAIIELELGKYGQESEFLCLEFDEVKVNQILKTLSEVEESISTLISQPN
# Chain of UniProt O95628 (O95628 whole entry, looked up): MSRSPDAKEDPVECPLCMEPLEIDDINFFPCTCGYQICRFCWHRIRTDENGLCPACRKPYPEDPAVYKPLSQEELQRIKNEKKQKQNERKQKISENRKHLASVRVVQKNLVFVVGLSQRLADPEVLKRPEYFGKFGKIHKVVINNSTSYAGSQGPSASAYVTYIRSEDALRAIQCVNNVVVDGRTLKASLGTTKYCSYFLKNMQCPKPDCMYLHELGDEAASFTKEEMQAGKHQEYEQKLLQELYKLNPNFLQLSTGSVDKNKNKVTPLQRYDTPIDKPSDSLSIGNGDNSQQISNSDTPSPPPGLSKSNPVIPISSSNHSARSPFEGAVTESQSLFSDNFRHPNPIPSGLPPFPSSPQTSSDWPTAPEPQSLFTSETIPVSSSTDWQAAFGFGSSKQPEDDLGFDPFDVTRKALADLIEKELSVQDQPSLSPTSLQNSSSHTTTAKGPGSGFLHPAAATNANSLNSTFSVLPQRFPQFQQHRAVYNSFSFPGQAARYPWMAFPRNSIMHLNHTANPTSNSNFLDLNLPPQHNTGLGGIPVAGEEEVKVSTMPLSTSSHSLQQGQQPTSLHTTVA
# Chain of UniProt P34810 (P34810 whole entry, looked up): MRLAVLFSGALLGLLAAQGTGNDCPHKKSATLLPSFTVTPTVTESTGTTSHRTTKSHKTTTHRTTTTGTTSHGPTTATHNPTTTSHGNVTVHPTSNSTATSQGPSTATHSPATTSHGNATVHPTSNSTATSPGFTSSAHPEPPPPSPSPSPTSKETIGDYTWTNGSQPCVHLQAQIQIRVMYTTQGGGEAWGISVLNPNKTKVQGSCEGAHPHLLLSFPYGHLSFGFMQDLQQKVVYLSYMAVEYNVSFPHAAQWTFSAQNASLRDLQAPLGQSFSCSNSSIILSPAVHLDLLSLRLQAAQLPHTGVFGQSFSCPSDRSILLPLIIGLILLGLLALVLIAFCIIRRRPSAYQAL
Target,log2 fold change [1],log2 fold change (crizotinib),log2 fold change [2],log2 fold change [3],log2 fold change (duvelisib),log2 fold change (gandotinib),log2 fold change [4],log2 fold change (doramapimod),log2 fold change (ispinesib),log2 fold change (bafetinib),log2 fold change [5],log2 fold change (nilotinib),log2 fold change [6],log2 fold change (dasatinib),log2 fold change [7],log2 fold change [8],log2 fold change [9],log2 fold change (tipifarnib),log2 fold change (mubritinib),log2 fold change (tozasertib)
CDK16 isoform 2 (UniProt Q00536),0.03,-0.036,0.06,-0.07,0.058,0.436 (active),0.096,-0.022,-0.046,0.038,-0.047,0.013,0.619 (active),0,0.679 (active),-0.014,0.013,-0.072,0.035,–
C15orf41 (UniProt Q9Y2V0),0.057,-0.01,0.074,0.023,0.003,-0.027,-0.004,0.08,-0.2,–,-0.101,–,–,-0.357 (active),–,-0.097,-0.088,-0.087,–,0.1
CAV2 (UniProt P51636),-0.067,-0.087,–,–,0.075,0.043,0.035,0.13,–,-1.25 (active),-0.054,0.221,-0.082,0.033,0.008,–,–,0.136,0.066,-0.115
COX7C (UniProt P15954),0.025,0.147,0.028,–,-0.04,0.043,-0.114,-0.072,-0.096,-0.066,-0.077,0.148,-0.041,0.073,-0.158,–,0.366,0.105,0.112,-0.015
COMMD1 (UniProt Q8N668),-0.108,-0.022,-0.092,–,–,0.42 (active),–,0.009,-0.112,-0.162,-0.085,0.009,-0.179,–,-0.057,–,-0.087,-0.016,-0.069,-0.049
CHST10 (UniProt O43529),0.235,-0.206,0.014,0.009,–,0.087,–,0.015,-0.009,-0.036,0.052,0.092,-0.081,–,0.104,0.071,-0.09,0.05,0.064,-0.037
CLN8 (UniProt Q9UBY8),-0.006,–,–,0.161,0.049,-0.1,-0.09,–,-0.15,-0.209,-0.662 (active),0.051,-0.11,0.032,-0.083,0.258,0.266,0.003,-0.08,-0.05
COMMD3-BMI1 (UniProt R4GMX3),0.074,–,-0.031,0.019,–,-0.011,–,–,–,–,-0.032,-0.109,-0.02,–,0.046,0.141,–,0.435,–,-0.048
CDK2AP2 (UniProt O75956),–,0.213,0.173,-0.015,–,–,–,-0.014,-0.011,0,–,0.04,0.028,–,-0.063,-0.022,-0.039,–,0.028,–
CNOT4 isoform 9 (UniProt O95628),–,-0.094,–,0.484 (active),-0.076,-0.059,-0.086,0.274,-0.102,0.081,0.067,0.094,-0.172,0.074,0,0.096,0.036,-0.019,0.055,-0.028
CASK (UniProt O14936),–,–,–,–,0.049,–,-0.039,0.034,–,–,–,–,–,0.096,–,–,–,–,–,–
CCDC82 (UniProt Q8N4S0),–,0.148,-0.174,0.015,-0.223,–,-0.119,-0.165,-0.026,-0.091,–,0.018,-0.017,0.015,-0.043,-0.132,-0.021,0.01,0.087,-0.106
CD68 (UniProt P34810),-0.016,–,–,–,–,–,–,–,–,-0.091,–,–,–,–,–,–,–,–,-0.003,–
CRMP1 isoform 2 (UniProt Q14194),0.024,–,–,0.08,0.208,-0.132,-0.003,–,–,-0.024,-0.035,-0.012,0.221,-0.074,-0.138,0.182,–,–,–,-0.602
CASP7 isoform 3 (UniProt P55210),–,–,0.3,–,-0.024,-0.155,-0.271,–,–,-1.01 (active),-0.401,0.145,-0.001,-0.239,-0.102,–,–,–,–,–
CEMIP2 (UniProt Q9UHN6),–,0.075,0.023,0.03,0.037,-0.129,-0.136,-0.144,-0.148,-0.018,0.002,0.069,0.083,-0.044,0.031,0.03,0.179,0.033,-0.024,0
CS (UniProt F8VU34),–,–,–,–,–,–,–,–,–,0.044,–,–,–,–,–,–,–,–,–,–
CNRIP1 (UniProt Q96F85),–,–,0.209,–,–,–,–,–,-0.147,–,–,-0.066,-0.071,–,0.056,–,0.038,-0.075,-0.148,–
CFAP58 (UniProt Q5T655),–,–,–,–,–,-0.011,–,–,-0.165,–,0.009,–,–,–,–,–,-0.046,-0.108,0.127,–
CCND3 (UniProt P30281),–,–,-0.271,0.096,0.014,-0.027,0.058,–,-0.116,0.07,-0.016,–,–,-0.08,–,0.04,0.092,0.026,0.024,-0.058
CCNT2 (UniProt O60583),-0.226,–,-0.148,–,-0.107,-0.065,0.047,–,-0.147,–,-0.117,0.105,-0.161,-0.02,-0.462,–,-0.219,0.08,-0.209,-0.291
CSNK1A1 isoform 3 (UniProt P48729),–,–,–,–,–,–,–,–,–,0.224,–,–,–,–,–,–,–,0.165,0.055,–
C5orf30 (UniProt Q96GV9),–,–,0.352,–,–,–,–,–,–,–,–,–,–,–,–,–,–,0.152,–,-0.24
CDC25B isoform 4 (UniProt P30305),-0.104,–,-0.216,-0.057,–,0.122,–,0.132,0.019,0.081,-0.022,-0.513 (active),-0.051,–,-0.206,0.095,-0.03,0.022,0.074,–
CLPTM1L (UniProt G5E9Z2),-0.317,–,0.073,0.067,–,-0.382,–,–,–,0.156,0.176,-0.22,0.099,–,-0.053,0.037,–,–,0.047,-0.049
CPNE5 (UniProt Q9HCH3),–,–,–,0.148,–,–,–,–,–,–,–,–,–,–,–,-0.077,–,–,–,0.374
"CCDC187, A0A1W2PQX5",–,–,-0.042,–,–,-0.352,–,–,0.274,–,-0.106,0.318,0.027,–,0.104,–,-0.056,–,–,–
